# Results taken from PubChem BioAssay (Tox21).
# A number with no mark means an inactive call. The source made the active and inactive calls. Calls follow the shape of the dose curve; as a rule, active = well fitted curve in the direction sought with a large enough effect in the repeat runs; inconclusive = weak or mixed curves; inactive = flat fitted curve, though single readings scatter.
# Experiment: qHTS assay to test for compound auto fluorescence at 590 nm (red) in HEK293 cell free culture (AID 720683)
# Settings: cell-free medium autofluorescence, Ex540/Em590 red; series mostly up to 91.3 µM; fluorescence, % of fluorescent control: at the top concentration
# Description: U.S. Tox21 Program National Center for Advancing Translational Sciences [NCATS] NIH Chemical Genomics Center [NCGC] U.S. Environmental Protection Agency [EPA] National Institutes of Environmental Health Sciences [NIEHS] National Toxicology Program [NTP] U.S. Food and Drug Administration [FDA] Tox21 Assay Overview: Compound auto fluorescence often interferes with screening of the compound library against various biological targets and signaling pathways. Some of these compounds may have fluorophoric properties. Such properties may interfere with the assay outputs resulting in false positives and/or negatives. To decrease such complications and ensure the compound activities are relevant in terms of biological response, the Tox21 10K compound library was screened for auto fluorescence. From the fluorophores used as reporter signals in our screening assays, the auto fluorescence equivalencies of compounds against three fluorophores have been evaluated: Triamterene, Fluorescein and Rose Bengal sodium for blue, green and red fluorescence, respectively. The fluorescence intensities were measured using Excitation/Emission wavelengths at 405/460nm, 485/535nm and 540/590nm for blue, green and red labels, respectively. This assay includes the red fluorescence data.
# Tox21 Assay Protocol Summary: 5 uL of culture medium (DMEM containing 10% FBS) per well was dispensed into black wall/clear bottom 1536-well plates using a Multidrop Combi Dispenser (ThermoFisher Scientific, Waltham, MA). After 23 nL compound or DMSO vehicle was transferred into assay plate by a pintool work station (Kalypsys, San Diego, CA), fluorescence intensities in the assay plates were measured by an Envision (PerkinElmer, Shelton, CT) plate reader using three labels for measuring blue, green and red fluorescence at […] 460, 535 and 590nm respectively.
# % is scaled to controls: 0 for no effect and ±100 for the full control effect.
SMILES,outcome,"fluorescence, % of fluorescent control [%]"
NC(=O)c1ncn([C@@H]2O[C@H](CO)[C@@H](O)[C@H]2O)n1,inactive,–
O=[N+]([O-])c1ccccc1C(F)(F)F,inactive,–
CC(=O)c1nccs1,inactive,–
CCCOCC(C)O (stereo not given),inactive,–
c1cnc2c(c1)ccc1cccnc12,inactive,–
Brc1ccc(Oc2ccc(Br)cc2)cc1,inactive,–
CCCCCNCCCCC,inactive,–
COC(=O)/C=C\C(=O)OC,–,-0.414
COc1c(Cl)ccc(Cl)c1C(=O)O,inactive,–
CC(=O)OC/C=C(\C)CCC=C(C)C,inactive,–
CC(C)(CO)CO,inactive,–
Nc1cccc(N)n1,inactive,–
Cc1cc(C)cc(O)c1,inactive,–
O=C(Cl)c1ccc(C(=O)Cl)cc1,inactive,–
NC1CCCCC1N (stereo not given),inactive,–
CC(CN1c2ccccc2Sc2ccccc21)N(C)C (stereo not given),inactive,–
OCc1ccc(Cl)cc1Cl,inactive,–
Cc1cc(C)c(O)c(C)c1,inactive,–
C1CCCNCC1,inactive,–
COc1c2ccoc2cc2oc(=O)ccc12,inactive,–

SMILES,outcome,"fluorescence, % of fluorescent control [%]"
Cc1ncc(CO)c(CO)c1O,inactive,–
O=C1CCCCCCCCCCC1,inactive,–
CCCN(CCC)C(=O)SCC,inactive,–
CCCCCCCC(=O)O,inactive,–
CC/C=C(\C(=O)N[C@@H]1C(=O)N2C(C(=O)OCOC(=O)C(C)(C)C)=C(COC(N)=O)CS[C@H]12)c1csc(N)n1,inactive,–
O=[N+]([O-])c1cc(C(F)(F)F)ccc1Cl,inactive,–
COc1ccccc1[N+](=O)[O-],inactive,–
OCC(CO)(CO)CO,inactive,–
Cc1ccccc1Cl,inactive,–
O=c1n(CCCN2CCN(c3cccc(Cl)c3)CC2)nc2ccccn12,inactive,–
O=C(O)Cc1c[nH]c2ccccc12,inactive,–
NC(=O)NC(N)=O,inactive,–
OCC(O)CS (stereo not given),inactive,–
Cc1cccc(C)c1[N+](=O)[O-],inactive,–
OC1CCCCC1,inactive,–
CC1=CC(=O)CC(C)(C)C1,inactive,–
O=c1c(O)c(-c2ccc(O)c(O)c2)oc2cc(O)cc(O)c12,inactive,–
OCCOCCOCCOCCOCCO,inactive,–
CN1Cc2c(N)cccc2C(c2ccccc2)C1 (stereo not given),inactive,–
O=Cc1ccc(CO)o1,inactive,–
